# According to PubChem BioAssay AID504634 (The Scripps Research Institute Molecular Screening Center, 2011):
# Among all 340,000 compounds or so, about 280 (0.082%) were called active. The sample as a whole holds a higher share of actives than the screen did. Values without a mark were called inactive. No stated cut-off is given here; in the data, active means inhibition mostly above about 23% (no sharp cut-off); inactive means mostly below about 18%.
# Target: 5-hydroxytryptamine receptor 5A (Homo sapiens) (UniProt P47898)
# Sequence (P47898 whole entry, looked up): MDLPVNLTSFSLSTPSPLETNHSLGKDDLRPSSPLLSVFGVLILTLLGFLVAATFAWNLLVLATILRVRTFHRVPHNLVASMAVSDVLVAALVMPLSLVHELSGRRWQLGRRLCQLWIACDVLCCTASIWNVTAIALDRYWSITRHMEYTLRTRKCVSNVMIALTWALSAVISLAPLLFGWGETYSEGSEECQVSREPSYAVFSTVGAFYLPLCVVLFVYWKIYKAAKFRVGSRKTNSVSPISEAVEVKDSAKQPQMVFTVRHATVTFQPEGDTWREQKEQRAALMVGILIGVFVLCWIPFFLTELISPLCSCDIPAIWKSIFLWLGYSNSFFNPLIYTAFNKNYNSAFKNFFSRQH
# Experiment: HTR5A inverse agonists in luminescence cell assay, primary screen, counter-screen for OPRM1-OPRD1 heterodimer inverse agonist project, full-deck HTS (AID 504634);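 further: 0% = cells with DMSO and 100% = no-cell wells with DMSO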
# Settings: HTR5A cell line, inverse agonism, at 9.3 µM, stronger effect = higher value
row,SMILES,inhibition
1,COC(=O)C1=C(c2cc3ccccc3s2)C[C@@H]2CC[C@H]1N2C(=O)NC(C)C,5.09%
2,C[C@]12CCC3C(CC[C@H]4[C@H](O)[C@H](O)CC[C@]34C)C1CC[C@@H]2O (stereo not given in full),-10.8%
3,CC(=O)OC1C2(CC3N4C(=O)C5(CO)SSC4(CC31O)C(=O)N5C)OC(C)C(C)(C)C2=O (stereo not given),97.6% (active)
4,c1ccc(C2NCc3ccccc3-n3cccc32)cc1 (stereo not given),-5.59%
5,COC1C(O)C(C)OC(OC2CCC3(C=O)C(CCC4C3CCC3(C)C(C5=CC(=O)OC5)CCC43O)C2)C1O (stereo not given),-11%
